# Results from paper PMC7862700, “An all-to-all approach to the identification of sequence-specific readers for epigenetic DNA modifications on cytosine”.
# Experiments:
# Test in all cases: DAPPL (digital affinity profiling via proximity ligation, sequencing); 10 mM Tris-HCl pH 7.5, 50 mM NaCl, 1 mM DTT, 4% glycerol, room temperature, 30 min; GST-TFs on glutathione beads, 16-mer random dsDNA library, 0.1% formaldehyde crosslink after washing; high values mean tight binding
# FEV = molecular target: T1, FEV (Homo sapiens, UniProt Q99581 1-238); details: protein: recombinant; tags: N-terminal GST; dsDNA, one strand shown
# T1 sequence: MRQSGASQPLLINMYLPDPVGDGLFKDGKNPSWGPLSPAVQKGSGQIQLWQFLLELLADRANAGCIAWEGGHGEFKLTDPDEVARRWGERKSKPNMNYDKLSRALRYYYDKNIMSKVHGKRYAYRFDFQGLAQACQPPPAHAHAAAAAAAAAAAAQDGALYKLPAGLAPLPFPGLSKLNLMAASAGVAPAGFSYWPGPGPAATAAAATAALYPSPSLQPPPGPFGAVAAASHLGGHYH
# Method in brief: (§1)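 Binding signal is given per hexamer as its read frequency for a factor divided by its frequency in the tag-only sample. GST-fused human transcription factors were expressed in yeast, captured on glutathione beads, barcoded with DNA and pooled with that sample, then incubated with 200 nmole of a 16-mer random double-stranded DNA library in Tris/NaCl/DTT/glycerol buffer for 30 min at room temperature. The pools were then washed, crosslinked, proximity-ligated, amplified by PCR and sequenced on an Illumina NextSeq500.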
# ETV5 = ETV5 (Homo sapiens, UniProt P41161 1-510); details: protein: recombinant; tags: N-terminal GST; dsDNA, one strand shown
# Chain of ETV5 (P41161 whole entry): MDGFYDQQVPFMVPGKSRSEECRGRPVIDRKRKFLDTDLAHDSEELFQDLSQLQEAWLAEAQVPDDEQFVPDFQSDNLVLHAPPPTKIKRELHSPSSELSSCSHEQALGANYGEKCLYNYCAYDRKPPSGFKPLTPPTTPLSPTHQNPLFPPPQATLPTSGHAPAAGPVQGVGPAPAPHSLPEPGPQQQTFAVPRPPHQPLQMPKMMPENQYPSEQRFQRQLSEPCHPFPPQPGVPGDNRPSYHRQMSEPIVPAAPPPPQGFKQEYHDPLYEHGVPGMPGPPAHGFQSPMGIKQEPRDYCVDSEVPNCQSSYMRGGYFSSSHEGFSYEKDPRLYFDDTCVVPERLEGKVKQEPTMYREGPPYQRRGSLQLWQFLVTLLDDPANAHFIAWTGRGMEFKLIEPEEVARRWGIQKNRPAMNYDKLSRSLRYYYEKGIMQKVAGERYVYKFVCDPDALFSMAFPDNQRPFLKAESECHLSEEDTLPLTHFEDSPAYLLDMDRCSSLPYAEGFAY
# Method in brief: as §1
# HSF1 = HSF1 (Homo sapiens, UniProt Q00613 1-529); details: protein: recombinant; tags: N-terminal GST; chain copies: 3; dsDNA, one strand shown
# Chain of HSF1 (Q00613 whole entry): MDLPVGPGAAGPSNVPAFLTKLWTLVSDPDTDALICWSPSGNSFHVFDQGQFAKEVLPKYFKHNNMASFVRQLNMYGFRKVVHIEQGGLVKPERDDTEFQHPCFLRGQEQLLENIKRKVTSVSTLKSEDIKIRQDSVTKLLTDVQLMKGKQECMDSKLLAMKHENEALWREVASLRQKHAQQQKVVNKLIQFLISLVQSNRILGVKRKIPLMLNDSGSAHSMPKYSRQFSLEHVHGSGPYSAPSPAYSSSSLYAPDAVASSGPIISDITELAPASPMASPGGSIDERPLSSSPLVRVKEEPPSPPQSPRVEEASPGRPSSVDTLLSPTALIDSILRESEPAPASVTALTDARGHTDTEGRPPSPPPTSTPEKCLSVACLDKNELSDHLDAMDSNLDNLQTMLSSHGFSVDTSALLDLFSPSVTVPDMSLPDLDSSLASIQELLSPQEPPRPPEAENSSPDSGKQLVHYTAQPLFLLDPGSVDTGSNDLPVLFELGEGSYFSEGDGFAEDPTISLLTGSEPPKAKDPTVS
# Method in brief: as §1
# SPIC = molecular target: T2, SPIC (Homo sapiens, UniProt Q8N5J4 1-248); details: protein: recombinant; tags: N-terminal GST; dsDNA, one strand shown
# T2 sequence: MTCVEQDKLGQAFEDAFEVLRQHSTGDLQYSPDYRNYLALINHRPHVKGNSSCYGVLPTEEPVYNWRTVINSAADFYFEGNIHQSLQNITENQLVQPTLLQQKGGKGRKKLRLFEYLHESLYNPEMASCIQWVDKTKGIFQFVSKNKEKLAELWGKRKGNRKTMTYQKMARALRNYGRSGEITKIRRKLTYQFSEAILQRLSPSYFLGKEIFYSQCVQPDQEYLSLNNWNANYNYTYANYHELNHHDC
# Method in brief: as §1
# ELF4 = ELF4 (Homo sapiens, UniProt Q99607 1-663); details: protein: recombinant; tags: N-terminal GST; dsDNA, one strand shown
# Chain of ELF4 (Q99607 whole entry): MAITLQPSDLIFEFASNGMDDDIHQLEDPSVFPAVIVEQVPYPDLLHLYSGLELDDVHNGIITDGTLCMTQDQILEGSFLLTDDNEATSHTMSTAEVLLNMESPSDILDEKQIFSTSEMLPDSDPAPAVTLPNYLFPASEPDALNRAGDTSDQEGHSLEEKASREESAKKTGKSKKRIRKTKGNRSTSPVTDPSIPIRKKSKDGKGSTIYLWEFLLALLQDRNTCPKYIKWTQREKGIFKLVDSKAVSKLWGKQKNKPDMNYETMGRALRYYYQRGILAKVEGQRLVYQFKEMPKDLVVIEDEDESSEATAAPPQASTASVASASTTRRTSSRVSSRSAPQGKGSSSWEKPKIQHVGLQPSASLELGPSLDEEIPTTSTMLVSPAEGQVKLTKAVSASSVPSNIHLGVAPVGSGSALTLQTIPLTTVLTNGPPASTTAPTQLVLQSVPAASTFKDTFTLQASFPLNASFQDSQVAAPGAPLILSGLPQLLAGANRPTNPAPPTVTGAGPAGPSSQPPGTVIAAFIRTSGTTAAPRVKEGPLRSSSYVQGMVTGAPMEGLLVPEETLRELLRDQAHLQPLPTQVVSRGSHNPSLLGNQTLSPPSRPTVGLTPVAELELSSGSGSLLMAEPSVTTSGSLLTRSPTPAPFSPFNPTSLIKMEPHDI
# Method in brief: as §1
# ELK4 = molecular target: T3, ELK4 (Homo sapiens, UniProt P28324-2 1-405); details: protein: recombinant; tags: N-terminal GST; dsDNA, one strand shown
# T3 sequence: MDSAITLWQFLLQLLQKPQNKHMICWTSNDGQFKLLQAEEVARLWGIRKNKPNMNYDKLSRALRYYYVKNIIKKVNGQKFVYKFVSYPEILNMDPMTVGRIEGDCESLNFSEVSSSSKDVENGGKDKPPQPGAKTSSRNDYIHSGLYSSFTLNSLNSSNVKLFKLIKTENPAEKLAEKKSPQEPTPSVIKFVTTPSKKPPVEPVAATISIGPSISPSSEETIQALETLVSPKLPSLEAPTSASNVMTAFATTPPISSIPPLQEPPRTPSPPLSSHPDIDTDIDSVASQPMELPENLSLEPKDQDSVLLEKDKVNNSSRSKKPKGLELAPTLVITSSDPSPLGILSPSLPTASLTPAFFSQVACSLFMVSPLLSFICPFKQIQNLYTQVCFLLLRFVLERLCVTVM
# Method in brief: as §1
# ETV2 = molecular target: T4, ETV2 (Homo sapiens, UniProt O00321 1-342); details: protein: recombinant; tags: N-terminal GST; dsDNA, one strand shown
# T4 sequence: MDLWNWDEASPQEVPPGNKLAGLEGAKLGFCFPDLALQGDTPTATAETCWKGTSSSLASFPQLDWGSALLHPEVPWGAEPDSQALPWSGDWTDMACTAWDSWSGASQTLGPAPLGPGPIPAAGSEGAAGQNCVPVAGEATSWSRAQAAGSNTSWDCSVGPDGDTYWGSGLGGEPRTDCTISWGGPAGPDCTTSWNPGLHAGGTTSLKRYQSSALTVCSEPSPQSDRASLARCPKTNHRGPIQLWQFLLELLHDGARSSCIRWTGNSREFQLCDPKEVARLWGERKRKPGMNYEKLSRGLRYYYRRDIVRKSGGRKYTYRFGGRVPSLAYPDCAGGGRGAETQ
# Method in brief: as §1
# ELF3 = molecular target: T5, ELF3 (Homo sapiens, UniProt P78545 1-371); details: protein: recombinant; tags: N-terminal GST; dsDNA, one strand shown
# T5 sequence: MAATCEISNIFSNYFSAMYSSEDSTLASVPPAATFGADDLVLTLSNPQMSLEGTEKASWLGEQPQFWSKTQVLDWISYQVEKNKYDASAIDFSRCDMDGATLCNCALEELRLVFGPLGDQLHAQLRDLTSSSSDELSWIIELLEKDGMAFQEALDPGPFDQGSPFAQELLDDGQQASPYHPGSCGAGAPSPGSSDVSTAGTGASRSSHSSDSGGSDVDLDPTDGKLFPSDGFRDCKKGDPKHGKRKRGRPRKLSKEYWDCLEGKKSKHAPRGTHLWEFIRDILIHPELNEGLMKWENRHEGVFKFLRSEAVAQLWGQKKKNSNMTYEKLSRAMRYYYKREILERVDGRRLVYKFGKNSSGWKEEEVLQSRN
# Method in brief: as §1
# CRX = CRX (Homo sapiens, UniProt O43186 1-299); details: protein: recombinant; tags: N-terminal GST; dsDNA, one strand shown
# Chain of CRX (O43186 whole entry): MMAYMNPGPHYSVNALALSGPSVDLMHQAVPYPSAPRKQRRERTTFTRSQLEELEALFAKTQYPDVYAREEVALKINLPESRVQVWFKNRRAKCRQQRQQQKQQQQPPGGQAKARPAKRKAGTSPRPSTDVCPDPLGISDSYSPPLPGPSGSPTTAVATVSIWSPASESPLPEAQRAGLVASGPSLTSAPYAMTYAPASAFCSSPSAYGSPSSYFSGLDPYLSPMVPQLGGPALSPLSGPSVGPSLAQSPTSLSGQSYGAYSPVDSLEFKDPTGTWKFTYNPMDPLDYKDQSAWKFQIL
# Method in brief: as §1
# ETV1 = ETV1 (Homo sapiens, UniProt P50549 1-477); details: protein: recombinant; tags: N-terminal GST; dsDNA, one strand shown
# Chain of ETV1 (P50549 whole entry): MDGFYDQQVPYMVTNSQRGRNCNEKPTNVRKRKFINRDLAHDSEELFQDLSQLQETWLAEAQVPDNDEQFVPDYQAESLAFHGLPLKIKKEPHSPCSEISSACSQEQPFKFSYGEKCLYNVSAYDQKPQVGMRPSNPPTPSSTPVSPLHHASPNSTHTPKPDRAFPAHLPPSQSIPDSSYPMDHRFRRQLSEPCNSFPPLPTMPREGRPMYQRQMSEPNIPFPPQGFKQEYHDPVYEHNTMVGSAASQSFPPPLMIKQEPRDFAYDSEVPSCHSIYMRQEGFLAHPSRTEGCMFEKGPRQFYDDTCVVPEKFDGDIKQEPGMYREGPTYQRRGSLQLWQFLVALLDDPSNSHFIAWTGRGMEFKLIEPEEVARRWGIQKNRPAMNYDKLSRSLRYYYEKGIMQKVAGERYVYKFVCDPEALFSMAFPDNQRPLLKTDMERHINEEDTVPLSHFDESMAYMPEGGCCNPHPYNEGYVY
# Method in brief: as §1
# ERF = molecular target: T6, ERF (Homo sapiens, UniProt P50548 1-548); details: protein: recombinant; tags: N-terminal GST; dsDNA, one strand shown
# T6 sequence: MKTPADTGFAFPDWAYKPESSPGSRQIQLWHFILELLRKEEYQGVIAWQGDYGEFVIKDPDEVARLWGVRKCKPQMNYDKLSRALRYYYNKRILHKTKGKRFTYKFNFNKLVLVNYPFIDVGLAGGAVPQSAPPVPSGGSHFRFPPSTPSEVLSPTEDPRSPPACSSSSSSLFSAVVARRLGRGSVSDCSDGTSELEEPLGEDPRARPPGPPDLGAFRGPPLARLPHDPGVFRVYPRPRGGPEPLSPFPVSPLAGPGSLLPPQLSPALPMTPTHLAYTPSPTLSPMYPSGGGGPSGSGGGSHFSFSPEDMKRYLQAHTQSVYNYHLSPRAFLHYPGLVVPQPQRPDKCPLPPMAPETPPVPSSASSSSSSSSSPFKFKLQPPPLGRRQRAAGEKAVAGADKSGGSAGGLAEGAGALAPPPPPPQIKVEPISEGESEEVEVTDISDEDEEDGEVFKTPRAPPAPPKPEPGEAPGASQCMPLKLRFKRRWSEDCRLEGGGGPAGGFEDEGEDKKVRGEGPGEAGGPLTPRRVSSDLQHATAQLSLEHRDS
# Method in brief: as §1
# ETV3L = molecular target: T7, ETV3L (Homo sapiens, UniProt Q6ZN32 1-361); details: protein: recombinant; tags: N-terminal GST; dsDNA, one strand shown
# T7 sequence: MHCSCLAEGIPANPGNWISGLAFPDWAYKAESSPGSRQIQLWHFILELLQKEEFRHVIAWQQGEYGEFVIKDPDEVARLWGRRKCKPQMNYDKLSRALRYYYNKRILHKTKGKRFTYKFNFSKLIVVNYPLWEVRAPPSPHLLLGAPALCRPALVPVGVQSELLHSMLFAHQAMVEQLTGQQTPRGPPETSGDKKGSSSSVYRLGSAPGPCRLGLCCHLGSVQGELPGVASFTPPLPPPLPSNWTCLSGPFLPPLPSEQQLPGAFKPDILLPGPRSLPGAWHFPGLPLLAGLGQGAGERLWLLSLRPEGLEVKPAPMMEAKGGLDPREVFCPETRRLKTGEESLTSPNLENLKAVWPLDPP
# Method in brief: as §1
# ETS2 = molecular target: T8, ETS2 (Homo sapiens, UniProt P15036 1-469); details: protein: recombinant; tags: N-terminal GST; dsDNA, one strand shown
# T8 sequence: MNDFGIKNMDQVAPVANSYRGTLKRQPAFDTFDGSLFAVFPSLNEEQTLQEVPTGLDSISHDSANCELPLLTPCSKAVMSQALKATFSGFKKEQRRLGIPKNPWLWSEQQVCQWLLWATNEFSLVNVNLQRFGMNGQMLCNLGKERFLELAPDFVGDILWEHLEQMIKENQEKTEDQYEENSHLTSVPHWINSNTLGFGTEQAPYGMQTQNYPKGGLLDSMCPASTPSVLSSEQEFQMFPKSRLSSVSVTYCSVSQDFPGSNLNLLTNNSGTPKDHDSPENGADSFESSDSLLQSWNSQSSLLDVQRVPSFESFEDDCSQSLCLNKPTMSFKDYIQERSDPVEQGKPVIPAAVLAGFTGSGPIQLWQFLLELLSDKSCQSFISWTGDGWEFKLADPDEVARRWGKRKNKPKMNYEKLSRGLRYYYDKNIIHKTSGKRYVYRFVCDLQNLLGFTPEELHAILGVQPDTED
# Method in brief: as §1
# SPDEF = molecular target: T9, SPDEF (Homo sapiens, UniProt O95238 1-335); details: protein: recombinant; tags: N-terminal GST; dsDNA, one strand shown
# T9 sequence: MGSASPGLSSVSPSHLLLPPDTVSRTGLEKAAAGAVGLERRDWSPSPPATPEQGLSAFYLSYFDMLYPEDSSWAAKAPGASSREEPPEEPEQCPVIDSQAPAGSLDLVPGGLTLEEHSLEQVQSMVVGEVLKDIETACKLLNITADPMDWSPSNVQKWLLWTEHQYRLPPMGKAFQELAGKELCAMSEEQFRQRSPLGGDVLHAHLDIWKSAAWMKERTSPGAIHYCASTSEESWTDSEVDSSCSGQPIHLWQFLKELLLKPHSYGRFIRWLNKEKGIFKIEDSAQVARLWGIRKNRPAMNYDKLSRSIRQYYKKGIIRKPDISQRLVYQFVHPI
# Method in brief: as §1
# ETV7 = molecular target: T10, ETV7 (Homo sapiens, UniProt Q9Y603 1-341); details: protein: recombinant; tags: N-terminal GST; dsDNA, one strand shown
# T10 sequence: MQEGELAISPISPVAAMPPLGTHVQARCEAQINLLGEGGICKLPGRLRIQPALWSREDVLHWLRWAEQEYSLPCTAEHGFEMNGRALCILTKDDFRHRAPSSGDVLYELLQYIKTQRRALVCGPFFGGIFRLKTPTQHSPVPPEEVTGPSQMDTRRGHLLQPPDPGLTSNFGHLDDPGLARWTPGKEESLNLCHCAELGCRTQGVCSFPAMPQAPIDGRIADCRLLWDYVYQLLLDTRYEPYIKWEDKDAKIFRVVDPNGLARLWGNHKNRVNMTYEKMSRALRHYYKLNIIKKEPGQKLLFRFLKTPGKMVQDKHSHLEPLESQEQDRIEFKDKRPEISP
# Method in brief: as §1
# ELF5 = molecular target: T11, ELF5 (Homo sapiens, UniProt Q9UKW6-2 1-255); details: protein: recombinant; tags: N-terminal GST; dsDNA, one strand shown
# T11 sequence: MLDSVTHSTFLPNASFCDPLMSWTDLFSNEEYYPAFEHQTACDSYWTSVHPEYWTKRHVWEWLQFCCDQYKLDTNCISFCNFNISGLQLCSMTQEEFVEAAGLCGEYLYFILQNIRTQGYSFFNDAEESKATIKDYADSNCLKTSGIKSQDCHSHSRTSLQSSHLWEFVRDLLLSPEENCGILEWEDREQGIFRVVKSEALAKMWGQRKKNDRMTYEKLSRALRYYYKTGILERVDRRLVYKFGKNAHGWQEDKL
# Method in brief: as §1
# ETV3 = molecular target: T12, ETV3 (Homo sapiens, UniProt P41162-2 1-143); details: protein: recombinant; tags: N-terminal GST; dsDNA, one strand shown
# T12 sequence: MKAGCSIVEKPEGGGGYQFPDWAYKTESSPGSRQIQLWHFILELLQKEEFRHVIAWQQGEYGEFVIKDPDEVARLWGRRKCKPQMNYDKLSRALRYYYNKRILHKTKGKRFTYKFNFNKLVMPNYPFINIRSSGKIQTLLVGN
# Method in brief: as §1
# ETV6 = ETV6 (Homo sapiens, UniProt P41212 1-452); details: protein: recombinant; tags: N-terminal GST; dsDNA, one strand shown
# Chain of ETV6 (P41212 whole entry): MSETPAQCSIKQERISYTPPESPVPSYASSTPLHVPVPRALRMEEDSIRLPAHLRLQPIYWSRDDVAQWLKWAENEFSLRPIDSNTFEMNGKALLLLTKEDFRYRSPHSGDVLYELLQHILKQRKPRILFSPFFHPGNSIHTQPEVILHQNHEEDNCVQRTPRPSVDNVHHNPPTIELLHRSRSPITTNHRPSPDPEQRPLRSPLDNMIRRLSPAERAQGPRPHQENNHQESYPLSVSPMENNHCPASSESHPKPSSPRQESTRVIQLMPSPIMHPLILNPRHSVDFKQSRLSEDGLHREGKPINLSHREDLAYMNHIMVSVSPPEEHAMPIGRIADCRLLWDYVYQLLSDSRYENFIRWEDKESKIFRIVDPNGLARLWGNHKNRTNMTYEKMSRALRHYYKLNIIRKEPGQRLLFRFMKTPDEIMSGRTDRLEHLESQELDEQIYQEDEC
# Method in brief: as §1
sequence,measurement,setting,value
ATACAC,binding signal,FEV,"1.24 fold enrichment (6-mer frequency, TF over GST control)"
same,binding signal,ETV5,"1.22 fold enrichment (6-mer frequency, TF over GST control)"
same,binding signal,HSF1,"1.01 fold enrichment (6-mer frequency, TF over GST control)"
same,binding signal,SPIC,"1.22 fold enrichment (6-mer frequency, TF over GST control)"
same,binding signal,ELF4,"1.24 fold enrichment (6-mer frequency, TF over GST control)"
same,binding signal,ELK4,"1.25 fold enrichment (6-mer frequency, TF over GST control)"
same,binding signal,ETV2,"1.24 fold enrichment (6-mer frequency, TF over GST control)"
same,binding signal,ELF3,"1.16 fold enrichment (6-mer frequency, TF over GST control)"
same,binding signal,CRX,"1.04 fold enrichment (6-mer frequency, TF over GST control)"
same,binding signal,ETV1,"1.31 fold enrichment (6-mer frequency, TF over GST control)"
same,binding signal,ERF,"1.32 fold enrichment (6-mer frequency, TF over GST control)"
same,binding signal,ETV3L,"1.18 fold enrichment (6-mer frequency, TF over GST control)"
same,binding signal,ETS2,"1.16 fold enrichment (6-mer frequency, TF over GST control)"
same,binding signal,SPDEF,"1.28 fold enrichment (6-mer frequency, TF over GST control)"
same,binding signal,ETV7,"1.21 fold enrichment (6-mer frequency, TF over GST control)"
same,binding signal,ELF5,"1.15 fold enrichment (6-mer frequency, TF over GST control)"
same,binding signal,ETV3,"1.17 fold enrichment (6-mer frequency, TF over GST control)"
same,binding signal,ETV6,"1.12 fold enrichment (6-mer frequency, TF over GST control)"
